Assay outcomes from PubChem.
A selection: hits, their analogues and other compounds. The true share with any hit is near 2%.
PG9 Ab binder – PG9 antibody binding by small molecule; TR-FRET gp120-PG9 antibody binding; inhibition, % at 6.7 µM; 0.43% of 360,000 active; in the data active = inhibition above about 8.5%
ABCB6 inh MLPCN – inhibitors of human ABC transporter ABCB6; K562-ABCB6 porphyrin accumulation, flow cytometry, 1 h; stronger effect = lower value; fluorescence ratio to DMSO, % at 10 µM; 0.19% of 360,000 active;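 active = fluorescence ratio to DMSO below 75%, the collection mean minus 3 SD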;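 also: signal is porphyrin accumulated inside mitochondria; lower ratio means ABCB6 inhibition with less porphyrin fluorescence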
VLA-4 inh – inhibition in a human VLA-4 binding assay. P13612. VLA-4 expressing cells, ligand binding flow cytometry. inhibition, % (about 7 µM as worked out from the volumes in the protocol). 0.2% of 330,000 active; in the data active = inhibition above about 50%
Target sequence (P13612 whole entry, looked up): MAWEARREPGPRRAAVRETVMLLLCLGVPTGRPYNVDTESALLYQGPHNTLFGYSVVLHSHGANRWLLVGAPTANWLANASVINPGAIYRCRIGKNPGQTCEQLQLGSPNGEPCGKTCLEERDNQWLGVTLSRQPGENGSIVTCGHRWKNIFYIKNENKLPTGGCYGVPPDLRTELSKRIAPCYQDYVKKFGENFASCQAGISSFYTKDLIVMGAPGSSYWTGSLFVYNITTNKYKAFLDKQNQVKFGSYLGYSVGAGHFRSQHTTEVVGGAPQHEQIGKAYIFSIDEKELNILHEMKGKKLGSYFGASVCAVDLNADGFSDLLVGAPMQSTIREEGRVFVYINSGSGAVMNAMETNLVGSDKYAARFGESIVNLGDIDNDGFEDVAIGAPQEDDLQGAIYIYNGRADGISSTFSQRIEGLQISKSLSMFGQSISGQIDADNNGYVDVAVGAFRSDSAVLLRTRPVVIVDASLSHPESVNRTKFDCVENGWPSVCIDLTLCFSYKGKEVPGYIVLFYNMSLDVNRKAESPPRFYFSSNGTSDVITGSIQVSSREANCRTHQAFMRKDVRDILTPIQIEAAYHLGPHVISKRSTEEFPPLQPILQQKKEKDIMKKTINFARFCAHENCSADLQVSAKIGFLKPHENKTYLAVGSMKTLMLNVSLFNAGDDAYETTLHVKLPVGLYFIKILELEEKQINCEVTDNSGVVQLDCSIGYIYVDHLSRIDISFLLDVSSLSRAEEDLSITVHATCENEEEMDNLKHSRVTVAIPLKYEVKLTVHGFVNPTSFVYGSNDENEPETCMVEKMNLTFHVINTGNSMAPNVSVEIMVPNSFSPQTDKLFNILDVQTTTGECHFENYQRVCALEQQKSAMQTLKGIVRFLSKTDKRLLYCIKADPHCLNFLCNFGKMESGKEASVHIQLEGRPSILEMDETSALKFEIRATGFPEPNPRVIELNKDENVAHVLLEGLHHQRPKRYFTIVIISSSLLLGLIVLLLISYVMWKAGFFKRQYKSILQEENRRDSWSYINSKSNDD
Exocytosis inh – blocks lytic granule exocytosis | inhibition, % at 10 µM | AID 651702 | 0.66% of 360,000 active | TALL-104 LAMP-1 surface exposure, flow cytometry; cells stimulated with thapsigargin and PMA;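 active = inhibition above about 55%, limit read from the data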
NR1D1 modulator – modulators of human Rev-erb alpha DNA binding | P20393 | Rev-erbα–FITC-DNA binding, fluorescence polarization, 90 min | activity, % at 10 µM | 0.79% of 370,000 active;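 active = activity above about 14%, limit read from the data; passing the limit was not always enough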
Granule exo CP1 – blocks lytic granule exocytosis | shares compounds with Exocytosis inh | TALL-104 cells, LAMP-1 externalization, flow cytometry; stimulated with PMA plus thapsigargin | inhibition, % at 10 µM | 11% of 1,500 active | AID 651954; in the data active = inhibition above about 60%
A number is an active result; . = inactive; / = no result given.

SMILES	PG9 Ab binder	ABCB6 inh MLPCN	VLA-4 inh	Exocytosis inh	NR1D1 modulator	Granule exo CP1
Cc1nc2ccc(F)cc2cc1C(=O)NCc1ccco1	.	.	.	.	.	/
Cc1ccc(NC(=O)[C@H]2CC(=O)O[C@@H]2c2ccccc2)c(C)c1	/	/	/	/	.	/
CCCN(C(=O)c1ccco1)c1nnc(-c2ccncc2)s1	.	.	.	.	.	/
COc1ccc(C(=O)CSc2nnc(-c3ccccc3)n2-c2ccc(Cl)cc2)cc1	/	/	/	/	.	/
Cc1ccc(S(=O)(=O)c2nc(-c3ccccc3)oc2NCc2cccnc2)cc1	.	.	.	.	.	/
O=c1[nH]c(SCc2ccc(Cl)cc2)nc2ccccc12	.	.	.	.	.	/
COc1ccc(CC(=O)Nc2nc(-c3ccccc3)c(C(C)=O)s2)cc1OC	.	.	.	78.0	.	.
CN1CCC(N[C@@H](Cc2ccccc2)C(=O)NCC(c2ccccc2)c2ccccc2)(C(=O)NC2CCCCC2)CC1	/	/	/	/	.	/
CC(=O)N1c2ccc(C)cc2C(c2ccccc2)CC1C (configuration not stated)	.	.	.	80.1	.	.
COc1ccc(OC)c(NC(=O)CN(Cc2ccc(F)cc2)C2CCCCC2)c1	.	.	.	76	.	.
O=C(Cc1cccs1)N(Cc1cccs1)C1(C(=O)NC2CCCC2)CCCCC1	.	.	.	76.9	.	.
c1ccc(-c2ccccc2-c2nc(-c3cccnc3)no2)cc1	.	.	.	93	.	.
CC1CCN(c2nc(-c3ccccc3O)nc3ccccc23)CC1	.	.	.	59	.	.
COC(C/C=C/[C@H](O)[C@@H](C)OCc1ccccc1)OC	.	.	.	96.4	.	.
COc1cc2c(cc1OC)C(C)N(CCc1ccc(Cl)cc1)CC2 (configuration not stated)	.	.	.	62	.	.
Cc1ccc(NC(=O)c2sccc2SCc2cccc(C(F)(F)F)c2)cc1	.	.	.	.	.	/
CCOC(=O)[C@]12CCCCC/C=C\1N(CCc1ccc(Cl)cc1)C(=O)[C@H]2CC(=O)NCCCN1CCCC1=O	/	/	/	/	.	/
O=P(c1ccccc1)(c1ccccc1)C(O)c1ccc(Br)cc1 (configuration not stated)	.	.	.	60	.	.
CCCCCCn1c(COc2ccccc2F)nnc1SCC(=O)N1c2ccccc2NC(=O)C1(C)C	.	.	.	75.0	.	.
CC(=O)Nc1ccc(SC[C@H](CC(C)C)N2CCN(CCc3ccccc3)CCC2=O)cc1	.	.	.	66.0	.	.
O=C(CN1CCN(C(C(=O)Nc2cc(C(F)(F)F)ccc2Cl)c2ccccc2)CC1)NC1CC1 (configuration not stated)	.	.	/	79.8	.	.
CCN(CC)S(=O)(=O)c1cc(NC(=O)CNc2cccc(S(=O)(=O)N3CCOCC3)c2)ccc1C	.	.	.	57.0	.	.
COC(=O)[C@H](Cc1ccccc1)NC(=O)[C@H]1O[C@@H](n2cnc3c(=O)[nH]c(N)nc32)[C@H](O)[C@@H]1O	.	/	/	/	.	/
COc1ccc(CNC(=O)C2CCN(C(=O)c3csc(Nc4ccc(C)cc4)n3)CC2)cc1	.	.	.	57.7	.	.
O=C(NC1CCCC1)C1CCN(S(=O)(=O)c2ccc3[nH]c(=O)oc3c2)CC1	/	/	/	/	.	/
SMILES	PG9 Ab binder	ABCB6 inh MLPCN	VLA-4 inh	Exocytosis inh	NR1D1 modulator	Granule exo CP1
COCCNC(=S)N(CCc1c(C)[nH]c2ccc(F)cc12)Cc1ccco1	.	.	.	62.8	.	.
COc1ccc(C(=O)OC(C)C(=O)NC(C)CCc2ccccc2)cc1[N+](=O)[O-] (configuration not stated)	.	.	.	.	.	/
CCOC(=O)C1CCCN(Cc2ccc(OCc3ccccc3)c(OC)c2)C1 (configuration not stated)	.	.	.	57	.	.
CCOC(=O)C1(CCOc2ccccc2)CCN(Cc2ccc(O)c(OC)c2)CC1	.	.	.	69.9	.	.
Cc1cc(N2CCN(CC(C)(C)O)C[C@@H]2C)ccc1N1CCN(Cc2ccccc2)[C@H](C)C1	.	/	/	/	.	/
CC(Oc1ccc(Br)cc1)c1nc2c3ccccc3nc(=S)n2[nH]1 (configuration not stated)	.	.	.	.	.	/
CCOC(=O)[C@@]12CN(C(=O)OC(C)(C)C)CC=C1N(Cc1ccc(OC)cc1)C(=O)[C@H]2CC(=O)NCc1ccccc1	/	/	/	/	.	/
COc1cc(OC)cc(-c2c(Sc3ccccc3)c3cc(-c4cnc(OC)nc4)ccc3n2C)c1	.	.	/	.	.	/
CCOC(=O)C1(CCOc2ccccc2)CCN(Cc2cccc(OC)c2)CC1	.	.	.	85.5	.	.
CC1CCCC(C)N1S(=O)(=O)c1ccc(Cl)cc1 (configuration not stated)	.	.	.	.	.	/
CCCC(=O)N1CCC1(C)C(=O)NS(=O)(=O)c1ccc(F)cc1F (configuration not stated)	.	.	/	.	.	/
CNCc1ccccc1Sc1ccc(O)c(O)c1	.	.	.	81.5	.	.
CCOc1ccccc1NC(=O)c1cc(S(=O)(=O)NCc2ccco2)ccc1F	.	.	.	104	.	.
CCCC1CCC2(CCC(=O)N2CCOC)CC1 (configuration not stated)	/	/	/	/	.	/
CC(=O)OC1CC(C)N(C(=O)c2ccccc2)c2ccc(C)cc21 (configuration not stated)	.	.	.	.	.	/
CC(C)(C)n1nc(C2CC2)cc1NC(=O)Nc1ccccc1	.	/	/	/	.	/
COc1ccc(C(=O)Nc2nc3ccccc3s2)cc1	.	.	.	.	.	/
CSc1cccc(NC(=O)c2cccc3cccnc23)c1	.	.	.	81.8	.	.
CC(=O)Nc1cccc(-c2ccnc3c2CC(C(=O)Nc2cccc(OC(F)(F)F)c2)O3)c1 (configuration not stated)	.	.	/	.	.	/
CC1=C(C)CS(=O)N(S(=O)(=O)c2ccc(Cl)cc2)C1 (configuration not stated)	.	.	.	64	.	94
O=C1CCC2CCCCC2(O)O1 (configuration not stated)	.	.	.	64.5	.	.
CCCCOCCCNC(=O)C[C@H]1C[C@@]2(C(=O)OC)C(=C[C@H](C(C)C)O[C@@H]2C2CC2)N(Cc2ccccc2)C1=O	.	/	/	/	.	/
CC(=O)N1CCN(c2ccc(N3CCN(C(C)=O)[C@@H](C)C3)c(C)c2)[C@H](C)C1	.	/	/	/	.	/
O=C(OCC#CCSc1nnc(-c2ccc3ccccc3c2)o1)c1cccs1	/	/	/	/	.	/
N#Cc1ccc(NC(=O)Nc2ccc(Oc3ccc(NC(=O)Nc4ccc(C#N)cc4)cc3)cc2)cc1	.	.	.	62	.	81
CCCN1CCC(N(CCc2ccccc2)Cc2ccccc2)CC1	.	.	.	.	.	/
[O-][n+]1ccccc1C(O)CSc1ccccc1 (configuration not stated)	.	/	/	/	.	/
Cc1cccc(C)c1NC(=O)CN(C)C(=O)CCc1nc2sc3c(c2c(=O)[nH]1)CCCC3	.	.	.	.	.	/
